The full data set covers some 8,800 targets. This sample favours those with a hit. About 0.5% of all pairs of compound and target were hits.
Experiments:
Assay in all cases: log2 fold change, soluble protein after heating vs DMSO (PISA); higher = thermal stabilisation; K562 lysate, 10 uM; active = over 0.2 and 3.5 SD of the protein, either way, in both replicates (recomputed)
[1] = compound: C1=CC=C(C=C1)[C@H](COC2=CC3=C(C=C2)NC(=O)N3)NC(=O)C4=CC=CN(C4=O)CC5=CC(=C(C=C5)F)F
In short: (§1)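 K562 pellets were dounce-homogenised in PBS pH 7.4 with 1 mM MgCl2, and the crude extract at 1 mg/mL protein was treated with 10 μM compound for 30 min. Aliquots were heated for 3 min across 48°C-58°C, pooled, and brought to 0.5% NP-40 at 4°C; soluble protein was the supernatant after 21,000xg for 90 min. Soluble protein was quantified by TMTpro 16plex LC-MS/MS with channel sums equalised, and reported as log2 fold change in thermal stability against DMSO controls, with values from duplicates.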

[2] = compound: CC1=C(SC2=C1C(=N[C@H](C3=NN=C(N32)C)CC(=O)N)C4=CC=C(C=C4)Cl)C
In short: as §1

[3] = compound: CC1=C2C(=CC=C1)N=C(N(C2=O)C3=CC=CC=C3C)CN4C=NC5=C(N=CN=C54)N
In short: as §1

[4] = compound: Cc1sc2c(c1C)C(c1ccc(Cl)cc1)=N[C@@H](CC(=O)OC(C)(C)C)c1nnc(C)n1-2
In short: as §1

[5] = compound: c1ccc([C@@H]2C[C@H]2NC2CCNCC2)cc1
In short: as §1

IRAK-1-4 Inhibitor I = compound: C1COCCN1CCN2C3=CC=CC=C3N=C2NC(=O)C4=CC(=CC=C4)[N+](=O)[O-] [IRAK-1-4 Inhibitor I]
In short: as §1

Measured: log2 fold change

ATAD3B (UniProt Q5T9A4)
inactive: [1] 0.082 | [2] -0.033 | [3] -0.021 | [4] 0.047 | [5] 0.172

CCDC22 (UniProt O60826)
inactive: [1] -0.009 | [2] 0 | [3] -0.044 | [4] 0.053 | [5] 0.032

CEP128 (UniProt Q6ZU80)
inactive: [1] -0.38 | [2] 0.338 | [3] -0.023 | [4] -0.125 | [5] -0.507

CARD9 (UniProt Q9H257)
Sequence of UniProt Q9H257 (Q9H257 whole entry, looked up): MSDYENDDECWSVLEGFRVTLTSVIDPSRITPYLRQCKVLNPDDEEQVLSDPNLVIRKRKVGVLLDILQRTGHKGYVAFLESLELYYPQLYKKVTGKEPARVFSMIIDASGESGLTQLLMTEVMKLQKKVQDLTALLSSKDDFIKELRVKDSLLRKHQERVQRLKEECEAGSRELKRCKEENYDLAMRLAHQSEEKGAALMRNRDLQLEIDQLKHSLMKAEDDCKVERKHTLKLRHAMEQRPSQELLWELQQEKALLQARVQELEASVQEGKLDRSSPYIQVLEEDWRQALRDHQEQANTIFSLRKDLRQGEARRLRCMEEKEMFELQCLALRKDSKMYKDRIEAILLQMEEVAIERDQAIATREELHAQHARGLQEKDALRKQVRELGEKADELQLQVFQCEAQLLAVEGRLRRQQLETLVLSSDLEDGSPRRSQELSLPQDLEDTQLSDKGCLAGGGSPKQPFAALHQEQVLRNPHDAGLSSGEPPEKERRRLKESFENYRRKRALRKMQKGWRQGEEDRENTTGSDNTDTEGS
inactive: [1] -0.039 | [2] 0.065 | [3] 0.023 | [4] -0.009 | [5] 0.035

ATG10 (UniProt Q9H0Y0)
inactive: [1] 0.008 | [2] 0 | [3] -0.057 | [4] 0.047 | [5] 0.076

CALM2 (UniProt P0DP24)
inactive: [1] -0.07 | [2] -0.177 | [3] 0.009 | [4] -0.088 | [5] -0.001

CCDC51 (UniProt Q96ER9)
inactive: [1] -0.063 | [2] 0.023 | [3] -0.029 | [4] 0.014 | [5] 0.157

CAPN15 (UniProt O75808)
inactive: [1] -0.047 | [2] 0.063 | [3] -0.017 | [4] -0.011 | [5] 0.056

BRD3 (UniProt Q15059)
inactive: [1] 0.027 | [3] 0.112 | [5] -0.167
active: [2] 0.631 | [4] 0.5

CHCHD4 isoform 2 (UniProt Q8N4Q1)
Sequence of UniProt Q8N4Q1 (Q8N4Q1 whole entry, looked up): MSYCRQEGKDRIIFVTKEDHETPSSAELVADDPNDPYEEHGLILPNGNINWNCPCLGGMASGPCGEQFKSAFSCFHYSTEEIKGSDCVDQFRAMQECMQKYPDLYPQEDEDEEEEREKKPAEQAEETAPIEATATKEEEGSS
inactive: [1] 0.04 | [2] -0.076 | [3] -0.101 | [4] -0.189 | [5] -0.168

CDC42EP4 (UniProt Q9H3Q1)
Sequence of UniProt Q9H3Q1 (Q9H3Q1 whole entry, looked up): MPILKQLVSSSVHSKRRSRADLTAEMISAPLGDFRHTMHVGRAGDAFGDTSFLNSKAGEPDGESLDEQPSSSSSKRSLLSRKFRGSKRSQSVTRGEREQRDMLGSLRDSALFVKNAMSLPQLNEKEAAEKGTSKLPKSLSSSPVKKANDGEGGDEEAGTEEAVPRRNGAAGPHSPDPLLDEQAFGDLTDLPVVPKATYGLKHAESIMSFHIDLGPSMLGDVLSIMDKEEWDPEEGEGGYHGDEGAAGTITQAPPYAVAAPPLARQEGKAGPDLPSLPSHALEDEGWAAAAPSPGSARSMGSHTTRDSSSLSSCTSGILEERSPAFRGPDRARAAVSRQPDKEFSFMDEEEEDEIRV
inactive: [1] 0.113 | [2] -0.084 | [3] -0.098 | [4] 0.004 | [5] -0.036

ATP5PF isoform 2 (UniProt P18859)
inactive: [1] 0.085 | [2] -0.086 | [3] -0.05 | [4] 0.075 | [5] 0.228

CEP76 (UniProt Q8TAP6)
inactive: [1] -0.009 | [2] -0.01 | [3] -0.043 | [4] 0.002 | [5] -0.027

CAMLG (UniProt P49069)
inactive: [1] 0.058 | [2] 0.003 | [3] 0.018 | [4] 0.05 | [5] 0.074

C18orf25 (UniProt Q96B23)
inactive: [1] 0.013 | [2] -0.035 | [3] 0.043 | [4] 0.017 | [5] -0.033

CDK2 (UniProt P24941)
inactive: [1] 0.006 | [2] 0.004 | [3] -0.039 | [4] 0.076 | [5] -0.028

CASP9 (UniProt P55211)
Sequence of UniProt P55211 (P55211 whole entry, looked up): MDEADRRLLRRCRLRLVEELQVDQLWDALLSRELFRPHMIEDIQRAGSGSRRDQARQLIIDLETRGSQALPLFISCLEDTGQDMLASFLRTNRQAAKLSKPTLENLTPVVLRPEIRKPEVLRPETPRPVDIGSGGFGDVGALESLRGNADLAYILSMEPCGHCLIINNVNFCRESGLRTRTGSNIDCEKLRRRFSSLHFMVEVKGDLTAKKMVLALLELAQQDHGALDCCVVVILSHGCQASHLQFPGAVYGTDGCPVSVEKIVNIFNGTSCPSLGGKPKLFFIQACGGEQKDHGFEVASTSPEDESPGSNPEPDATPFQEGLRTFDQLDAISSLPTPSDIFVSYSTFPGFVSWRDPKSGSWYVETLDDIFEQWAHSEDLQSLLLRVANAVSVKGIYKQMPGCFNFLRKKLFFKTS
inactive: [1] 0.041 | [2] -0.024 | [3] 0.019 | [4] -0.05 | [5] -0.048

CCT6A (UniProt P40227)
inactive: [1] 0.007 | [2] -0.007 | [3] -0.01 | [4] 0.004 | [5] 0.025

BRAT1 (UniProt Q6PJG6)
inactive: [1] -0.043 | [2] -0.005 | [3] 0.027 | [4] 0.005 | [5] 0.003

BTAF1 (UniProt O14981)
inactive: [1] 0.013 | [2] 0 | [3] -0.005 | [4] 0.04 | [5] -0.02

CASP3 (UniProt P42574)
inactive: [1] 0.051 | [2] -0.011 | [3] 0.039 | [4] 0.051 | [5] 0.103

CASC4 (UniProt Q6P4E1)
inactive: [1] -0.008 | [2] 0.027 | [3] 0.039 | [4] -0.015 | [5] -0.055

CHD5 (UniProt Q8TDI0)
inactive: [1] -0.039 | [2] 0.003 | [3] -0.002 | [4] 0.085 | [5] 0.032

CCPG1 isoform 5 (UniProt Q9ULG6)
inactive: [1] -0.069 | [2] -0.118 | [3] 0.046 | [4] -0.082 | [5] -0.026

CEP120 (UniProt Q8N960)
inactive: [1] -0.074 | [2] 0.097 | [3] 0.145 | [4] -0.169 | [5] 0.184

BCR (UniProt P11274)
inactive: [1] -0.03 | [2] 0.005 | [3] -0.014 | [4] 0.007 | [5] 0.027

BMT2 (UniProt Q1RMZ1)
inactive: [5] 0.123

C15orf39 (UniProt Q6ZRI6)
inactive: [1] -0.095 | [2] 0.049 | [4] 0.032 | [5] 0.161

CARHSP1 (UniProt H3BNU9)
inactive: [1] -0.034 | [2] -0.224 | [5] 0.094

CHD9 (UniProt Q3L8U1)
Sequence of UniProt Q3L8U1 (Q3L8U1 whole entry, looked up): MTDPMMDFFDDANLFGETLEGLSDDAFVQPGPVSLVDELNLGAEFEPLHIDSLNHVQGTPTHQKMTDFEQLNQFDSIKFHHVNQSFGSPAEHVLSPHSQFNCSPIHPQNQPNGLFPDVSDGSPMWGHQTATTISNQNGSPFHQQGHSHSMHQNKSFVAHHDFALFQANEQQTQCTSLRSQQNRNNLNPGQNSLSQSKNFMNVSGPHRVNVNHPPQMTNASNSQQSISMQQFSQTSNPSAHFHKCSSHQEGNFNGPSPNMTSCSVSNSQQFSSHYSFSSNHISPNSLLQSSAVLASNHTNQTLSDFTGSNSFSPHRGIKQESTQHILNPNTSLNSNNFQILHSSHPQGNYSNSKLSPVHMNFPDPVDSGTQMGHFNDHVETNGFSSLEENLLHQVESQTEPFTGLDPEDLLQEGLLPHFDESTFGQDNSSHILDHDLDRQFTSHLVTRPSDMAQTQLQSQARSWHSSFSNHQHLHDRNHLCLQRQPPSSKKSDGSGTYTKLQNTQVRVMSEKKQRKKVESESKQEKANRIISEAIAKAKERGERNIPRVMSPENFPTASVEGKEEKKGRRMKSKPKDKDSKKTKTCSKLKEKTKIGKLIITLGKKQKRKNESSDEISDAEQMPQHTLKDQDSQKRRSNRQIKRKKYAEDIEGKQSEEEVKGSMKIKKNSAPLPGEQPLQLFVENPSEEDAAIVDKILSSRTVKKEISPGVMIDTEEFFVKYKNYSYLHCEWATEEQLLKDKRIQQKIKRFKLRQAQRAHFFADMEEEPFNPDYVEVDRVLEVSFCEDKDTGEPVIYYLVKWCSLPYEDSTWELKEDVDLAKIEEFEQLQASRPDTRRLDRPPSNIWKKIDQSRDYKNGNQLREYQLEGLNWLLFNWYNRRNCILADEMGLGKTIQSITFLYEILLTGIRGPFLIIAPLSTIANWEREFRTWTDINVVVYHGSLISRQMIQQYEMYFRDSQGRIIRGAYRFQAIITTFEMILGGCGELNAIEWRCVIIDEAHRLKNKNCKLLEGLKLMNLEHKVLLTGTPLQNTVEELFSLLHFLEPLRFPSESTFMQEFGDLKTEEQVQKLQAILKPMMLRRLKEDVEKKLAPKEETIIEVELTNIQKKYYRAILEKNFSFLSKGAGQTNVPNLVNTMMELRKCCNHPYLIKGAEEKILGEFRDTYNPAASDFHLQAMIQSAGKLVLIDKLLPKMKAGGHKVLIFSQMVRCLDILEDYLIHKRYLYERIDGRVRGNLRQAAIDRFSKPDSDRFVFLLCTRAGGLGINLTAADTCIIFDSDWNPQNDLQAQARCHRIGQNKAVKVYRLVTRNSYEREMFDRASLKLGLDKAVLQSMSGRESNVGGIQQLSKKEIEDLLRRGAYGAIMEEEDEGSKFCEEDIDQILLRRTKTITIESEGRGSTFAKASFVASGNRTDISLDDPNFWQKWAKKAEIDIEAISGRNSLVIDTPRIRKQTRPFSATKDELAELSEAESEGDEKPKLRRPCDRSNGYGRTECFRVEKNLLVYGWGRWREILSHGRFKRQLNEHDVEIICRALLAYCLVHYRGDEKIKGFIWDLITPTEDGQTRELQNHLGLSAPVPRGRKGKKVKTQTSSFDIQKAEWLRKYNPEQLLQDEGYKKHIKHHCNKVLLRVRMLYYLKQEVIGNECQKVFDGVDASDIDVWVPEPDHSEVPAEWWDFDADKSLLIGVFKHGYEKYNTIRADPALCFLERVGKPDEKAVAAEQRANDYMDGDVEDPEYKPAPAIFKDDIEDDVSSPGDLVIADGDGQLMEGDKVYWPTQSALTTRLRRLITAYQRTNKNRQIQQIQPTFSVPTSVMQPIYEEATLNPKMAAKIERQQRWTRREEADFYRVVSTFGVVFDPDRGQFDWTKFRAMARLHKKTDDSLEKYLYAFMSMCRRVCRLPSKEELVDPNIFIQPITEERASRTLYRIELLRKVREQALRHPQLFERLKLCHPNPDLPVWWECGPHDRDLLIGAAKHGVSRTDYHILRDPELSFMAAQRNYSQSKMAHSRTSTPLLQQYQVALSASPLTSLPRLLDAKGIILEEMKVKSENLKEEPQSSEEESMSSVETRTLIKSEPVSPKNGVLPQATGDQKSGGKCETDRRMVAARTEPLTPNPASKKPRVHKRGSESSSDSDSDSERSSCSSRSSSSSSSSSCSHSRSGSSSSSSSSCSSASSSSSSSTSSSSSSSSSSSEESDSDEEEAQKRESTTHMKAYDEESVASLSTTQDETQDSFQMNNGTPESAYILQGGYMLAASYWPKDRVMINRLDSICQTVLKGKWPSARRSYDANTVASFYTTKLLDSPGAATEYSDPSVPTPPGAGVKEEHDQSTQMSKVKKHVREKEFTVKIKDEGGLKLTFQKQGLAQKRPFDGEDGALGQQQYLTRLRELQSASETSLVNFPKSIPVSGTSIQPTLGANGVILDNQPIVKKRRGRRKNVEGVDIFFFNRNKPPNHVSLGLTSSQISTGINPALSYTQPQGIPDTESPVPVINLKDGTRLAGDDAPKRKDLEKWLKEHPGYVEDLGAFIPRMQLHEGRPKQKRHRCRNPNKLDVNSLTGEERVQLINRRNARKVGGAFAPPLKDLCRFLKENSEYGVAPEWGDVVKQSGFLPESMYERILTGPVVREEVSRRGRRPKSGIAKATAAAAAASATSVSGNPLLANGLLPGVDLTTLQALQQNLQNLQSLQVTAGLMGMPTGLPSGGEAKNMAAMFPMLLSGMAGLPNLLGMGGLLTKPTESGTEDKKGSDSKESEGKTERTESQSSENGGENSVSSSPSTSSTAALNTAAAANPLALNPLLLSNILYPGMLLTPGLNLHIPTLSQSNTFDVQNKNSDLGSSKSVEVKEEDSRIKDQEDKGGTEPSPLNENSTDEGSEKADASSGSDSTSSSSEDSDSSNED
inactive: [3] -0.074 | [4] 0.236 | [5] 0.232

BRAF, A0A2R8Y8E0
inactive: [3] -0.13

CEBPZOS (UniProt A8MTT3)
Sequence of UniProt A8MTT3 (A8MTT3 whole entry, looked up): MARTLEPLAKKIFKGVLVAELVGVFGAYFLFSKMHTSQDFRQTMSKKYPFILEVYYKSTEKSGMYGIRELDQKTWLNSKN
inactive: [3] -0.03 | [4] -0.006 | [5] 0.018

C3AR1 (UniProt Q16581)
inactive: [1] 0.121 | [2] 0.024 | [5] -0.083

CHD4, A0A2R8Y521
inactive: [4] -0.136

CENPV (UniProt Q7Z7K6)
inactive: [1] 0.059 | [2] -0.217 | [3] -0.201 | [5] 0.166

ATG4D (UniProt Q86TL0)
inactive: [1] -0.011 | [2] 0.057 | [4] 0.041

CASP7 isoform 3 (UniProt P55210)
inactive: [1] 0.035 | [2] -0.02 | [4] -0.105

B3GALT6 (UniProt Q96L58)
inactive: [1] 0.055 | [2] 0.041 | [4] 0.269

BCORL1 isoform 3 (UniProt Q5H9F3)
inactive: IRAK-1-4 Inhibitor I -0.141 | [3] 0.029 | [4] 0 | [5] -0.382

BUD13 (UniProt Q9BRD0)
inactive: [1] -0.037 | [2] 0.068 | [4] -0.162 | [5] 0.029

CCND3 (UniProt P30281)
inactive: [1] 0.043 | [2] 0.051 | [4] 0.036 | [5] -0.023

C1orf131 isoform 5 (UniProt Q8NDD1)
inactive: [3] 0.096 | [4] -0.009 | [5] -0.108

CACUL1 (UniProt Q86Y37)
inactive: [3] -0.046 | [4] 0.088 | [5] 0.111

C6orf120 (UniProt Q7Z4R8)
Sequence of UniProt Q7Z4R8 (Q7Z4R8 whole entry, looked up): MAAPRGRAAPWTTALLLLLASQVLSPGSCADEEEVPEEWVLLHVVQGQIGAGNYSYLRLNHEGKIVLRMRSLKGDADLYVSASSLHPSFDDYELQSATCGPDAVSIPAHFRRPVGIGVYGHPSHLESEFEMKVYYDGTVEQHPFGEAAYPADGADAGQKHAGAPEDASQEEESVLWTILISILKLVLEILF
inactive: [1] -0.101 | [2] -0.015 | [4] -0.131 | [5] 0.137

CANX (UniProt D6RHJ3)
inactive: [3] 0.072

CASC1 (UniProt Q6TDU7)
inactive: [1] -0.256 | [2] 0.037 | [5] 0.046

BICRA (UniProt Q9NZM4)
inactive: [1] -0.077 | [2] 0.208 | [4] -0.122 | [5] -0.142

BNIP3 (UniProt Q12983)
inactive: [1] 0.034 | [2] -0.053 | [4] -0.023 | [5] -0.074

C9orf72 (UniProt Q96LT7)
inactive: [1] -0.012 | [2] 0.049 | [4] -0.028 | [5] 0.002

BBS7 (UniProt Q8IWZ6)
inactive: [3] 0.035 | [4] -0.358 | [5] 0.181

CDK11A (UniProt Q9UQ88)
inactive: [1] -0.046 | [2] 0.025 | [4] 0.091 | [5] 0

BTRC (UniProt Q9Y297)
inactive: [1] 0.024 | [2] -0.042 | [3] -0.003 | [5] -0.048

ATF7IP2 (UniProt Q5U623)
inactive: [1] 0.162 | [2] 0.01 | [3] 0.101 | [5] 0.017

ATPSCKMT (UniProt Q6P4H8)
inactive: [1] 0.111 | [2] -0.006 | [4] 0.023

CEP57L1 (UniProt Q8IYX8)
inactive: [1] -0.078 | [2] 0.115 | [4] 0.143 | [5] 0.099

ATXN2 (UniProt F8WB06)
inactive: [4] -0.014

CEP295 isoform 3 (UniProt Q9C0D2)
inactive: [1] -0.154 | [2] 0.045 | [5] 0.024

C8orf88 (UniProt P0DMB2)
Sequence of UniProt P0DMB2 (P0DMB2 whole entry, looked up): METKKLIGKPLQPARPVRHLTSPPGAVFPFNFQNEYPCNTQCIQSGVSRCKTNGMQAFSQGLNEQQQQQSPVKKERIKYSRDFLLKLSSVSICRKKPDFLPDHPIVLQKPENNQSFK
inactive: [1] 0.033 | [2] 0.051 | [4] 0.051 | [5] -0.002

CAPNS1 (UniProt K7ES78)
inactive: [3] -0.094 | [4] -0.216

CDKL5 (UniProt O76039)
inactive: [3] 0.043 | [4] -0.139 | [5] -0.132

CD80 (UniProt P33681)
Sequence of UniProt P33681 (P33681 whole entry, looked up): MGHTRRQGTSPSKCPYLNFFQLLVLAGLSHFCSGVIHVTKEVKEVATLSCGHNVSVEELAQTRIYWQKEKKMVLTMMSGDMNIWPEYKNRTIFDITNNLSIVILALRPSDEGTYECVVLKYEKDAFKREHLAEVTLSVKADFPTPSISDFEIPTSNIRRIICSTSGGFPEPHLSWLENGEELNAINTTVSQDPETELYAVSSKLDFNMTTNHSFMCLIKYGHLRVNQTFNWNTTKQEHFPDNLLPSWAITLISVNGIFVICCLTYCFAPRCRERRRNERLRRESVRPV
inactive: [3] 0.032 | [4] 0.018 | [5] 0.048

ATE1 (UniProt O95260)
inactive: [1] 0 | [2] 0.07 | [5] -0.125

CDC25A (UniProt P30304)
inactive: [4] -0.064

BAHCC1 (UniProt Q9P281)
active: [5] -0.696
inactive: [3] 0.011 | [4] -0.187

CAD (UniProt H7BZB3)
inactive: [3] -0.011 | [5] -0.003

Reference: the supplement of paper PMC10849652
